D2 PAM-1 = Beta-Arrestin HTS for Positive Allosteric Modulators of the Human D2 Dopamine Receptor: Potentiators; 360,000 tested, 0.23% active; potentiation, % (concentration not given with the values); AID 624464, 2012; DiscoveRx D2 beta-arrestin cells, luminescence, 90 min; 100% = 57 uM dopamine signal; D(2) dopamine receptor (Homo sapiens), P14416; in the data active means potentiation above about 50%; inconclusive means mostly about 30% to 49%
Target sequence (P14416 whole entry, looked up): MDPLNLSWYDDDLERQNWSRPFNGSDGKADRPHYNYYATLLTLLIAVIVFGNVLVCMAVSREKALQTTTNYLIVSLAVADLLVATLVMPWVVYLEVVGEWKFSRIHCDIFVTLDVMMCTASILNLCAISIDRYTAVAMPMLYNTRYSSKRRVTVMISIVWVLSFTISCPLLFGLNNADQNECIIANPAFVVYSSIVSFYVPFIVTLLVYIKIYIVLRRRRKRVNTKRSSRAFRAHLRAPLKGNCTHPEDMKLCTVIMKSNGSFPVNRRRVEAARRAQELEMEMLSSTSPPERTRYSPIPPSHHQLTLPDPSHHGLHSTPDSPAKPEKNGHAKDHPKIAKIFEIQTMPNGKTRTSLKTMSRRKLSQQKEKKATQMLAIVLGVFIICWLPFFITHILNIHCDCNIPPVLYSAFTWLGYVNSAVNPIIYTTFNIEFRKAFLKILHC
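PathHunter D2 cells, attached overnight at 37 deg C, received compound in DMSO plus dopamine at EC20 (50 nM final) for 90 min at 37 deg C. Beta-arrestin recruitment was read as luminescence after 1 h with detection reagent at ambient temperature.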
D2 ag-1 = Beta-Arrestin HTS for Positive Allosteric Modulators of the Human D2 Dopamine Receptor: Agonists | D(2) dopamine receptor (Homo sapiens), P14416 | DiscoveRx PathHunter D2 beta-arrestin, luminescence, 90 min; 100% = 57 uM dopamine signal | activation, % (no concentration beside the values) | 360,000 tested, 0.084% active | AID 624465, 2012; in the data active means activation above about 40%; inconclusive means between about 15% and that limit
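DiscoveRx PathHunter D2 beta-arrestin cells (2,100/well) attached overnight, then compound-stimulated 90 min at 37 C in HBSS/10 mM HEPES/0.1% Tween-20 buffer; beta-galactosidase complementation read by luminescence after 1 h at ambient temperature. Dopamine 57 uM final (EC100) as control.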
D2 PAM-2 = HTS Assay for Positive Allosteric Modulators of the Human D2 Dopamine Receptor: Primary Screen for Potentiators | HEK293 T-REx D2, calcium flux, EC20 dopamine potentiation | potentiation, % at 10 µM | 340,000 tested, 0.34% active;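 active means potentiation over 3 SD above the plate norm, cut at about 30% in these data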; further: 0% is about no effect
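Tetracycline-induced Hek293 Trex D2 cells, force-coupled to calcium, loaded with no-wash calcium dye. Compound added with 180 s kinetic read for agonism, then EC20 dopamine and a further 180 s read for potentiation.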
D2 ag-2 = HTS Assay for Allosteric Agonists of the Human D2 Dopamine Receptor: Primary Screen for Agonists; AID 485358, 2010; HEK293 T-REx D2 cells, calcium flux agonist mode; D(2) dopamine receptor (Homo sapiens), P14416; activation, % at 2 µM; 340,000 tested, 0.53% active;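 active means activation over 3 SD above normal in the single-dose calcium agonist read, cut at about 30% in these data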; further: 0% is about no effect
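HEK293 Trex D2 cells, tetracycline-induced, o/n 30 C 5% CO2; no-wash Ca dye, RT 30–90 min; 10-cycle baseline, 23 nl cpd added, kinetic Ca read 180 s; agonist hits = positive Ca response.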
LDHA block = qHTS assay for inhibitors of human lactate dehydrogenase | L-lactate dehydrogenase A chain (Homo sapiens), P00338 | purified LDHA, NADH/diaphorase-resazurin fluorescence; active compounds read low | activity change, % (values are at about 110 or 230 µM) | 480,000 tested, 0.15% active | AID 1347041, 2019; in the data active means activity change below about -30%; inconclusive means mostly about -25% to -30%;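 further: plate controls were DMSO wells for no effect and wells without enzyme for full effect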
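Enzyme activity of human lactate dehydrogenase 5 (2 nM; 0.06 mM NADH, 0.2 mM pyruvate, 5 min, RT) is measured via a resazurin/diaphorase fluorescence readout of residual NADH.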
D2 antag = HTS Assay for Allosteric Antagonists of the Human D2 Dopamine Receptor: Primary Screen for Antagonists. D(2) dopamine receptor (Homo sapiens), P14416. HEK293 TREx D2 cells, calcium flux, dopamine EC80. inhibition, % at 10 µM. 340,000 tested, 2% active. AID 485344, 2010; in the data active means inhibition above about 30%; inactive means below that, where a call was filed; further: 0% is about no effect
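HEK293 T-REx D2 cells, tet-induced, calcium dye no-wash. Cpd pintool add, 180 s kinetic, then EC80 DA, 180 s kinetic. Ca flux read.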
Active calls of the source: *; ? = inconclusive; · = not tested or not shown. Rows were chosen to be rich in hits. Some 2.1% of all compounds tested hit in one or more screens of this group.

SMILES	D2 PAM-1	D2 ag-1	D2 PAM-2	D2 ag-2	LDHA block	D2 antag
O=C(CCn1c(=O)oc2ccccc21)Nc1cccc(Cl)c1	-9	-3	0	-1	-4	9
OCc1ccccc1OCCCN1CCC(Cc2ccccc2)CC1	-15	-2	-22	2	-19	41*
COc1ccccc1N/C(N)=N/c1nc(C)cc(C)n1	-16	-4	-13	1	3	0
Cc1ccc(NC(=O)CSc2nc(-c3ccc(C(C)(C)C)cc3)nc3cc(=O)[nH]n23)cc1C	·	·	14	0	-41*	·
CSc1ncccc1C(=O)OCc1c(F)cccc1Cl	8	-3	30*	2	-3	-10
O=[N+]([O-])c1cnc(NS(=O)(=O)c2ccccc2[N+](=O)[O-])s1	·	·	·	·	9	·
Cc1ccccc1C(=O)Nc1ccnn1C1CCN(Cc2ccncc2)CC1	3	-5	-18	1	-1	31*
Cc1nc(Cl)sc1C(=O)Nc1ccccc1Cl	53*	2	6	-1	-4	-8
COc1ccc(CNCC(O)COc2cccc3c2OC(C)(C)C3)cc1 (stereo not given)	-46	-5	-32	0	2	44*
COc1cc(CCC(=O)Nc2cccc(S(=O)(=O)N(C)C)c2)cc(OC)c1OC	-5	-3	5	0	-24	39*
NC(N)=NCCN1CCN(Cc2ccccc2)CC1	·	·	·	·	0	·
Cn1c(=O)c2[nH]c(-c3ccccc3Cl)nc2n(C)c1=O	·	·	·	·	18	·
CCOc1ccc(OCC(=O)OCc2csc(CC(=O)Nc3ccccc3C)n2)cc1	6	1	42*	1	-8	7
COc1ccc(CCNC(=O)CSc2nc3ccccc3o2)cc1	3	-3	5	-1	-5	39*
CCCN1C(=O)c2cccc3c(N4CCCCC4)ccc(c23)C1=O	-8	1	-2	9	-2	-7
CCC1=NN(C(=O)c2ccc(Cl)cc2)C(O)(c2ccc(C)cc2)C1 (stereo not given)	-7	-4	-1	0	-1	7
COc1ccc(OC)c(NC(=O)Nc2ccc(Cl)cc2)c1	-27	-1	-25	-2	7	46*
CCCN(CCC)C(=O)CSc1ncccc1C(=O)O	-17	0	-19	38*	-5	3
O=C(c1cc(-c2ccc(Cl)cc2Cl)on1)N1CCN(C(=O)c2ccco2)CC1	-7	-1	49*	1	-5	-1
CCn1cnc2cc(NCc3ccc(C)cc3)ccc21	-20	-2	10	3	23	0
Cc1ccc(C(=O)NC2CCCCC2)cc1	-11	1	-12	0	-6	62*
Cn1c(COc2cc(Cl)ccc2Cl)n[nH]c1=S	·	·	·	·	17	·
COCCCN(C(=S)Nc1cc(C)cc(C)c1)C(C)c1ccncc1 (stereo not given)	-11	-1	-2	0	-5	3
CCCOc1ccc(C(=O)CCC(=O)OCC(=O)Nc2c(C)cc(C)cc2Cl)cc1	·	·	·	·	12	·
CCOC(=O)C(=CNc1cc(C)nn1C(C)(C)C)C(=O)OCC	7	0	4	-1	3	-11
SMILES	D2 PAM-1	D2 ag-1	D2 PAM-2	D2 ag-2	LDHA block	D2 antag
CCCNC(=O)CN(c1cccc(F)c1)S(C)(=O)=O	-7	-7	9	3	-3	3
CCOc1ccccc1/C=C/c1onc(C)c1S(=O)(=O)N1CCC(C(=O)N(CC)CC)CC1	-21	-1	-24	-1	-3	56*
CCC12CCCN3CCc4c(n(c5ccccc45)C(O)(C(=O)OC)C1)C32 (stereo not given)	-6	5	-30	0	6	51*
CN(C)S(=O)(=O)c1ccc(N2CCCC2)c(C(=O)NNC(=O)COc2ccccc2Cl)c1	-16	-2	3	-1	-2	20
COc1ccc2cc(CN(C)C(=O)C3CCN(S(=O)(=O)c4cc(F)ccc4F)CC3)ccc2c1	·	·	·	·	3	·
O=C(O)c1ccc2c(c1)NC(=O)C(N1CCCC1)S2 (stereo not given)	-9	-2	-11	1	-13	10
COc1ccc(OC(C)c2nc(-c3ccc(Br)cc3)no2)cc1 (stereo not given)	·	·	·	·	-4	·
N/C(=N\OC(=O)c1ccc2ccccc2c1)c1cccc([N+](=O)[O-])c1	108*	?	9	0	-8	-5
CCOc1cc(/C=N/NC(N)=O)cc(Br)c1OCC(=O)Nc1ccccc1C	53*	-2	9	0	0	-24
Cc1cc(F)ccc1S(=O)(=O)N1CCCOC1CNC(=O)C(=O)NCCN1CCOCC1 (stereo not given)	14	3	3	2	-2	5
CCOc1ccc(NCc2cc3c(C(C)(C)C)nn(-c4ccccc4)c3[nH]c2=O)cc1	-33	-4	2	0	18	-7
O=C(CN1C2CCCC1CC(NC(=O)c1ccco1)C2)Nc1ccccc1C(F)(F)F (stereo not given)	-11	1	-6	-2	-3	9
O=C(c1ccc2c(c1)OCO2)N1CCC2(CC1)Oc1ccc(Cl)cc1C(=O)C21CC(c2ccccc2)=NO1 (stereo not given)	-11	-2	7	1	-2	42*
O=C(O)c1ccc(N/N=C/c2ccc(-c3cccc(Cl)c3)o2)cc1	3	12	·	·	-7	·
Cc1ccc(-c2nnc(N3CCN(C(=O)CSc4ncn[nH]4)CC3)c3ccccc23)cc1	-3	0	·	3	-4	47*
CC1CCC(=NNC(=O)Cc2cccn2C)CC1 (stereo not given)	4	4	-3	2	7	2
CCOc1ccc(NC(=O)c2ccc3c(c2)OCCO3)cc1S(=O)(=O)N(CC)CC	-8	-2	-9	0	1	32*
CCc1cc2c(SCC(=O)c3cccs3)ncnc2s1	-17	-4	0	0	-11	34*
CCCN(CC#N)CC(=O)NC(=O)NCc1ccccc1	·	·	·	·	4	·
CCOc1cc(C(=O)Nc2ccc3sc(NC(=O)C(C)C)nc3c2)cc(OCC)c1OCC	·	·	·	·	-1	·
CCNc1c(NC(=O)Nc2cc(OC)cc(OC)c2)c(=O)oc2ccccc12	·	·	·	·	4	·
COc1ccc(C2Nc3ccccc3C(=O)N2NS(=O)(=O)c2ccccc2)cc1 (stereo not given)	0	1	6	0	-6	39*

Screens: PubChem BioAssay, National Center for Advancing Translational Sciences (NCATS)
